Results as given in the supplement of paper PMC9942566.
± gives the standard deviation of the averaged measurements.

test system: Serratia marcescens K904 PosmB-luxCDABE reporter (pMQ747); experiment: PosmB-lux reporter fold induction (RLU/OD600 relative to no-compound control), highest over Biolog concentrations; higher = stronger Rcs reporter activation; details: wild type K904; 4 h
Protocol: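 Serratia marcescens K904 (wild type) or its isogenic ΔrcsB mutant, carrying the Rcs-dependent PosmB-luxCDABE reporter plasmid pMQ747, was grown in LB at OD600 0.1 in Biolog Phenotype MicroArray plates PM11-20 for 4 h at 30-32°C. Each compound is present at 3-4 proprietary concentrations (not stated); per the Fig. S1 legend the value given is the highest fold over those wells. Three independent trials.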

Compound	PosmB-lux reporter fold induction
NC[C@@H]1O[C@H](O[C@H]2[C@@H](O)[C@H](O[C@@H]3[C@@H](O)[C@H](N)C[C@H](N)[C@H]3O[C@H]3O[C@H](CN)[C@@H](O)[C@H](O)[C@H]3N)O[C@@H]2CO)[C@H](N)[C@@H](O)[C@@H]1O [Neomycin] (Biolog plate: PM11, well positions: F9-12)	1.51 ± 0.15
CC1(C)S[C@@H]2[C@H](NC(=O)COc3ccccc3)C(=O)N2[C@H]1C(=O)O.CN(C)[C@@H]1C(O)=C(C(=O)NCN2CCN(CCO)CC2)C(=O)[C@@]2(O)C(O)=C3C(=O)c4c(O)cccc4[C@@](C)(O)[C@H]3C[C@@H]12 [Penimepicycline] (Biolog plate: PM12, well positions: B5-8)	3.22 ± 1.1
N[C@@H]1CONC1=O [D-Cycloserine] (Biolog plate: PM15, well positions: B1-4)	1.37 ± 0.23
O=C(OC[C@H]1O[C@@H](OC(=O)c2cc(O)c(O)c(OC(=O)c3cc(O)c(O)c(O)c3)c2)[C@H](OC(=O)c2cc(O)c(O)c(OC(=O)c3cc(O)c(O)c(O)c3)c2)[C@@H](OC(=O)c2cc(O)c(O)c(OC(=O)c3cc(O)c(O)c(O)c3)c2)[C@@H]1OC(=O)c1cc(O)c(O)c(OC(=O)c2cc(O)c(O)c(O)c2)c1)c1cc(O)c(O)c(OC(=O)c2cc(O)c(O)c(O)c2)c1 [tannic acid] (Biolog plate: PM17, well positions: F9-12)	1.5 ± 0.49
Cc1ncc([N+](=O)[O-])n1CC(O)CCl (centres undefined) [ornidazole] (Biolog plate: PM20, well positions: C9-12)	1.61 ± 0.055
Cn1c(=O)c2c(ncn2C)n(C)c1=O [caffeine] (Biolog plate: PM17, well positions: H5-8)	1.68 ± 0.37
CC(=O)OCC1=C(C(=O)O)N2C(=O)[C@@H](NC(=O)Cc3cccs3)[C@H]2SC1 [Cephalothin] (Biolog plate: PM11, well positions: H1-4)	1.36 ± 0.043
O=c1ccc2ccccc2o1 [coumarin] (Biolog plate: PM19, well positions: A9-12)	1.03 ± 0.14
CC(C)(C)CC(C)(C)c1ccc(OCCOCC[N+](C)(C)Cc2ccccc2)cc1 [Benzethonium chloride] (Biolog plate: PM12, well positions: E9-12)	2.27 ± 0.38
O=P(O)(O)OP(=O)(O)O [sodium pyrophosphate decahydrate] (Biolog plate: PM18, well positions: A5-8)	1.27 ± 0.59
[Cl][Mn][Cl] [Manganese chloride] (Biolog plate: PM13, well positions: G5-8)	1.25 ± 0.2
CCN1CCN(C(=O)N[C@@H](C(=O)N[C@@H]2C(=O)N3[C@@H]2SC(C)(C)[C@@H]3C(=O)O)c2ccccc2)C(=O)C1=O [Piperacillin] (Biolog plate: PM14, well positions: F5-8)	3.19 ± 1.8
O=C(O)CN(CCOCCOCCN(CC(=O)O)CC(=O)O)CC(=O)O (Biolog plate: PM14, well positions: H1-4)	2.37 ± 0.77
COc1cc(Cc2cnc(N)nc2N)cc(OC)c1OC [trimethoprim] (Biolog plate: PM16, well positions: B9-12)	1.93 ± 0.91
CO[C@@]1(NC(=O)Cc2cccs2)C(=O)N2C(C(=O)O)=C(COC(N)=O)CS[C@@H]21 [Cefoxitin] (Biolog plate: PM14, well positions: E1-4)	4.05 ± 0.85
CN(C)[C@@H]1C(O)=C(C(N)=O)C(=O)[C@@]2(O)C(O)=C3C(=O)c4c(O)ccc(Cl)c4[C@@](C)(O)[C@H]3C[C@@H]12 [Chlortetracycline] (Biolog plate: PM11, well positions: A5-8)	1.48 ± 0.4
CN(C)CCCN1c2ccccc2Sc2ccc(Cl)cc21 [chlorpromazine] (Biolog plate: PM17, well positions: D9-12)	2 ± 0.77
CCCCCCCCCCCC[N+](C)(C)CCCS(=O)(=O)[O-] [lauryl sulfobetaine] (Biolog plate: PM19, well positions: G1-4)	2.95 ± 1.1
Cc1noc(NS(=O)(=O)c2ccc(N)cc2)c1C [sulfisoxazole] (Biolog plate: PM18, well positions: C5-8)	0.979 ± 0.2
